These results are taken from PubChem BioAssay (NCI).

SMILES strings stand for the structures. “And” between values parts separate entries of the source, which are not always exact repeats. Identical values can stand only once. The panel holds about 83,000 compounds, 20% with a hit somewhere; the sample as a whole holds those more often.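 Treatment: one concentration, 48 hours, 96-well format. Scoring: percent growth, with anything below 10 considered active.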 The source made the active and inactive calls.

This assay deals with HCC-2998 colon. Description: NCI-60 one-dose screen, 48 h (100 = growth as untreated, 0 = no growth, -100 = all killed). To be noted: 10 µM unless noted. Here is the method:
Growth inhibition of the HCC-2998 human tumor cell line is measured as a screen for anti-cancer activity. Cells are grown in 96 well plates and exposed to the test compound for 48 hours. Compounds are tested at a single concentration, which is 10^-5 M for most compounds. The reported endpoint is percent growth (GI% or GIPRCNT), where numbers from 0 - 100% represent growth inhibition, and numbers from -100% - 0 represent cell death. For example, a value of 40 represents 60% growth inhibition. A value of 0 means no net growth occurred over the course of the experiment. A value of -40 indicates 40% of cells at the beginning of the experiment died by the end of the experiment. A value of -100 means all cells are dead at the end of the experiment.
NCI-60 Human Tumor Cell Lines Screen was performed using the standard one-dose NCI protocol, which is described in more detail at https://dtp.cancer.gov/discovery_development/nci-60/default.htm.
Compounds with GIPRCNT values below 10 were considered active. Activity score was based on GIPRCNT using the following formula: […]
Score is 0 for GIPRCNT values of 100 or above, 50 for GIPRCNT values of 0, and 100 for GIPRCNT values of -100.
In the case of `O=C(O)c1cc([N+](=O)[O-])cc([N+](=O)[O-])c1`, the growth is 107% (inactive). As to `O=C1C=C(N2CC2)c2ccccc2C1=O`, the growth was 94% (inactive). Turning to `COC(=O)C12C3C4C1C1C2C3C41NC(=O)c1csc([C@@H](C[C@H](C(C)C)N(C)C(=O)[C@@H](NC(=O)[C@H]2CCCCN2C)C2CC2)OC(C)=O)n1` (stereo not given in full), the growth was 28.4% (inactive). The same measure for `O=[N+]([O-])c1ccc(P(=O)(O)O)cc1`: 102% (inactive); for `Cc1cc(C(C)(C)C)ccc1O`: 106% (inactive). With `Cc1cc(N(CCCl)CCCl)ccc1/C=N\NC(=O)c1cccnc1`, the growth was 97.1% (inactive) and 102% (inactive). With `CN(C)c1ccc(N)cc1`, the growth was 106% (inactive).

Take `Cc1ccc(P(=O)(O)O)cc1`: the growth is 103% (inactive). The same measure for `CN(C)c1ccc([N+](=O)[O-])c([N+](=O)[O-])c1`: 96.6% (inactive) and 107% (inactive); for `CCN(CC)CCn1c(=O)n(C)c2ccccc21`: 101% (inactive). The same measure for `NC(=O)c1c(Br)c(Br)c(Br)c(Br)c1C(=O)O` (tested in a mixture with another compound): 104% (inactive) and 103% (inactive); for `O=C/C=C/c1ccco1`: 106% (inactive). With `CCOC(=O)P(=O)(OCC)OCC`, the growth is 106% (inactive). Consider `O=C(O)c1ccccc1N(CCO)CCCl`, for which the growth is 103% (inactive).

As to `O=C1NC(=O)C(=C/C=C/c2ccccc2)C(=O)N1`, the growth is 62.1% (inactive). For `CC[C@H](C)[C@H]1O[C@]2(C=C[C@@H]1C)C[C@@H]1C[C@@H](C/C=C(\C)[C@@H](O[C@H]3C[C@H](OC)[C@@H](O[C@H]4C[C@H](OC)[C@@H](NC)[C@H](C)O4)[C@H](C)O3)[C@@H](C)/C=C/C=C3\CO[C@@H]4[C@H](O)C(C)=C[C@@H](C(=O)O1)[C@]34O)O2` the value was -83.9% (active). With `O=C1c2ccccc2C(=O)N1N1CC1c1ccccc1` (stereo not given), the growth was 103% (inactive). For `O=C(O)CNCP(=O)(O)O`, the growth is 99.2% (inactive).

On to `CC1=C(C)C(=O)O[C@@H]([C@](C)(O)[C@]2(O)CC[C@@]3(O)[C@@H]4C[C@H]5O[C@]56CC=CC(=O)[C@]6(C)[C@H]4CC[C@]23C)C1`, for which the growth was -69.8% (active).

As for `C[C@]12CCc3sc(Nc4ccc(OC(F)(F)F)cc4)nc3C1=CC[C@@H]1[C@@H]2CC[C@]2(C)C(=O)CC[C@@H]12`, the growth was 96.5% (inactive). `CCCCCCCCCCCCCCCC[n+]1ccccc1`: the growth is -80.8% (active) and -60.6% (active). Regarding `CC[C@H](CC[C@@H](C)[C@H]1CC[C@H]2[C@@H]3CC[C@H]4C[C@]5(CC[C@]4(C)[C@H]3CC[C@]12C)OO[C@](C)(C(F)(F)F)O5)C(C)C`, the growth is 104% (inactive). `CC(=O)c1cccc(S(=O)(=O)F)c1`: the growth is 95.2% (inactive). `C[C@]12CCc3nc(-c4ccc(O)c(O)c4)sc3C1=CC[C@@H]1[C@@H]2CC[C@]2(C)C(=O)CC[C@@H]12`: the growth is 99.2% (inactive).

Turning to `Cc1nc2ccccc2c(=O)n1-c1ccccc1F`, the growth is 108% (inactive). The same measure for `COc1cc(C=C2C(=O)NC(=O)NC2=O)ccc1O`: 96% (inactive). With `COc1ccn(C)c(=O)c1C#N`, the growth is 101% (inactive). `C/C(=N/OC(=O)N(C)C)c1ccc(Cl)c(Cl)c1`: the growth was 109% (inactive).

Turning to `Oc1ccccc1C=NCCN=Cc1ccccc1O`, the growth was 105% (inactive). In the case of `COC(=O)CCP(CCC(=O)OC)c1ccccc1`, the growth is 104% (inactive). As for `COc1ccc(/C=C(/C)[N+](=O)[O-])cc1OC`, the growth is 35.9% (inactive) and 59.2% (inactive). Regarding `Cc1cc(N(CCCl)CCCl)ccc1C=Nc1ccc(-c2csc(-c3ccccc3)n2)cc1`, the growth was 94.2% (inactive). In the case of `COc1ccc2c(c1)c(-c1nc(-c3c[nH]c4ncccc34)cs1)cn2CCCCN1CCOCC1`, the growth is 26.7% (inactive). With `Cc1cc[n+](CCc2ccccc2)cc1`, the growth is 85.8% (inactive) and 102% (inactive). Consider `COC12CC3C4=CCOC5CC(=O)N6c7ccccc7C1(CCN2C4)C6C53` (stereo not given), for which the growth is 96% (inactive). On to `C[C@@]12CCCc3coc(c31)C(=O)c1cc3c(cc12)C(=O)C1=C(NCCS1(=O)=O)C3=O`, for which the growth was -30.8% (active). Regarding `O=S1(=O)OCCO1`, the growth was 110% (inactive). Turning to `C[N+]1(CC#CC[N+]2(C)CCCC2)CCCC1`, the growth was 110% (inactive). Take `CCCCCCCCCCCCCCCCCCn1cc[n+](C)c1`: the growth was -80.7% (active) and -80.9% (active).

In the case of `C[C@]12CCc3sc(Nc4ccc(F)cc4)nc3C1=CC[C@@H]1[C@@H]2CC[C@]2(C)C(=O)CC[C@@H]12`, the growth was 95.1% (inactive).
